Out of some 16,000 compounds screened, about 70 (0.4%) were called active. The sample holds actives, similar compounds and a random draw of the others, so the mix is not that of the screen. A number with no mark means an inactive call. Rule as the data show it: active = inhibition above about 50%; inactive = the rest.

For this assay, the target named is Kappa-type opioid receptor (Homo sapiens) (UniProt P41145). Put plainly: antagonists of human kappa opioid receptor OPRK1, Maybridge library (AID 652031). To be noted: OPRK1 cells, antagonist mode, fluorescence readout; at 9 µM; hits give high values.
Kappa-type opioid receptor (Homo sapiens), sequence (P41145 whole entry, looked up): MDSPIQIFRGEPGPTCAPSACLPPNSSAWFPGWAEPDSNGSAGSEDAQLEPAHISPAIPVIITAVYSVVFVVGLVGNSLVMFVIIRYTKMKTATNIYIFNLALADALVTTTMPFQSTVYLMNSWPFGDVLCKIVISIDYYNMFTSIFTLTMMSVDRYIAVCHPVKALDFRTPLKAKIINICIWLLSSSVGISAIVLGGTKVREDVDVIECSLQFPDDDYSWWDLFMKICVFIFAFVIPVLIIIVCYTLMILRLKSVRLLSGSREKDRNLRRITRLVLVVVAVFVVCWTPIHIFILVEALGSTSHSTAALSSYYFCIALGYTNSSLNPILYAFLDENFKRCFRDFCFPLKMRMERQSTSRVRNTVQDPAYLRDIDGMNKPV
The term inhibition denotes the relative decrease from the control value, in per cent. Take `OC(CNCCNc1nccc(C(F)(F)F)n1)COc1ccc(Cl)c(Cl)c1` (stereo unspecified): the inhibition was -9.3%. To `CCCc1nc(N)ncc1C(=O)OCC` belongs -2.5%. To `Cc1oc(-c2ccc(Cl)cc2)cc1C(=O)O/N=C(\N)Cc1nc2cccnc2n1C1CC1` belongs -10.9%; to `O=C1NC(=O)c2cc([N+](=O)[O-])c(Sc3c(Cl)cccc3Cl)cc21`, 4.3%. As for `Oc1ccccc1C=NCCCN=Cc1ccccc1O`, the inhibition was -15.8%. Consider `CN(C)C(=S)Nc1ccc(Br)cc1Cl`, for which the inhibition was 12.1%.

`O=C(O)c1nccnc1C(=O)NCCSCc1c(F)cccc1Cl`: the inhibition was 2.6%. To `O=C(NNC(=S)Nc1ccccc1Cl)c1ccc(OC(F)(F)F)cc1` belongs 19.8%; to `CCOC(=O)CCSc1cc(-n2cccc2)c(Cl)cc1[N+](=O)[O-]`, -12.9%; to `CCO/N=C\c1nn(S(C)(=O)=O)cc1Br`, -12.1%.

On to `CC(C)c1ccc(N2C(=O)/C(=C\c3ccc(-c4ccc([N+](=O)[O-])cc4)o3)SC2=S)cc1`, for which the inhibition is 8.3%. On to `COC(=O)C1=C(NNc2ccccc2)CSC1`, for which the inhibition was 8.6%.

In the case of `O=C1C(Cl)=C(Oc2cc(Cl)c(Cl)cc2Cl)C(=O)c2ccccc21`, the inhibition was 21.4%.

For `S=C(NNC(=S)NC1CC2C=CC1C2)NC1CC2C=CC1C2` (stereo unspecified), the inhibition was -4.1%.

For `O=C1CCC(=O)N(c2ccccc2)N1`, the inhibition is 14.7%.

Take `CC(C)(C)C(=O)Nc1c(Br)c(C2CC2)nn1-c1ccccc1`: the inhibition was 4.1%.

Take `O=C(O)CC1(CC(=O)Nc2ccccc2-n2cccn2)CCCCC1`: the inhibition is 6.9%. To `O=C(Nc1ccccc1C(F)(F)F)N1CCCC1c1cccnc1` (stereo unspecified) belongs -12.3%; to `CCCN(CCC)S(=O)(=O)c1ccc(C(=O)Oc2c(C)cccc2OC)cc1`, -3.1%; to `CN(n1cnc2ccccc2c1=O)S(=O)(=O)c1cc(Cl)sc1Cl`, 4.5%. For `CC(=O)OCc1ccc(COC(C)=O)c(OC(C)=O)c1OC(C)=O` the value was -15.9%; for `COC(=O)c1cccc(CSc2ncccc2C(=O)O)c1`, 15.2%. For `CSc1nnc(-c2ccc(C(F)(F)F)cn2)o1` the value was -0.1%.

Turning to `CCOc1c(N2CCCCC2)c(=O)c1=O`, the inhibition is 13.6%. For `CSc1sc(C(N)=O)cc1C#N` the value was 6.9%; for `CCOC(=O)C(NC(=O)c1ccco1)(Nc1cc(C)ccn1)C(F)(F)F` (stereo unspecified), -1.7%; for `CC(C)(C)c1cc(C(=O)/C=C2/NC(=O)CS2)no1`, 6.7%.

Consider `COc1ccc(/C=N/Nc2nc(C)cc(=O)[nH]2)c(OC)c1`, for which the inhibition was 10.6%.

In the case of `C/C(=N\NC(=S)Nc1cccc(F)c1)c1ccco1`, the inhibition was 14.4%. For `O=c1[nH]cc(Br)c(=O)[nH]1` the value was 6.1%; for `Cc1ccc2c(c1)C(=O)C(=O)S2`, -13.9%. Consider `CCOC(=O)c1cc(C)n(-c2cccc([N+](=O)[O-])c2)c1-c1ccccc1`, for which the inhibition is -0.8%.

As for `COC(C)(OC)c1ccc(C#N)c(=S)[nH]1`, the inhibition was -2.3%.

For the compound `CC(C)(C)C(=O)NNC(=O)c1ccc(Oc2ccc(C3SCCS3)cc2)o1`, the inhibition is 30.1%. To `O=[N+]([O-])c1ccc(CSc2nc3cc(Cl)c(F)cc3[nH]2)cc1` belongs -10.8%. For the compound `Cc1cc(/C(N)=N/OC(=O)c2cccs2)c(-c2ccccc2)o1`, the inhibition was -13%. For `O=S(=O)(c1ccc(Cl)s1)N1CCN(c2ccccc2)CC1` the value was -14.3%; for `N#Cc1ccc(OS(=O)(=O)c2cc(C(F)(F)F)cc(C(F)(F)F)c2)cc1`, -5.9%; for `Cc1ccc(C(=O)N2CCN(c3cccc4[nH]ccc34)CC2)cc1`, 2.5%.

For `COc1cccc(C(=O)c2sc3nsc(SCc4ccc(F)cc4)c3c2N)c1`, the inhibition is 81.9% (active).

For `CO/N=C(/C)c1ccc2c(c1)CCO2`, the inhibition was 10.8%. `CC(C)(C)c1cc(NC(=O)/C(C#N)=C/c2cccc(Cl)c2Cl)c(C(N)=O)s1`: the inhibition is -7.1%.

As for `O=c1oc2c3ccccc3c3oc(=O)sc3c2s1`, the inhibition is 13.6%. For `O=C(Nc1ccc(I)cc1Cl)C(=S)NCc1cccs1` the value was -3.3%. On to `CCc1cnc(NS(=O)(=O)c2cc(Cl)sc2Cl)nc1-c1c(F)cccc1F`, for which the inhibition was 1.8%. For `N#Cc1cc([N+](=O)[O-])c(N2CCCC2)cc1N1CCCC1` the value was -4.1%. For `CNC(=O)c1ccccc1I` the value was -1.2%. For `Cc1nn(-c2ccccc2)nc1C(=O)Nc1nnc(C2CC2)s1` the value was 8.4%. On to `FC(F)(F)c1ccc(-n2cn[nH]c2=S)cc1`, for which the inhibition is -0.4%.

With `O=C(Nc1ccccc1N1CCOCC1)C1CCN(c2nccc(C(F)(F)F)n2)CC1`, the inhibition was 9.4%. Take `NC(N)=N/C(N)=N/c1nnc(C(F)(F)F)s1`: the inhibition is 13.1%. Consider `OC(CNCc1ccc2c(c1)OCO2)COc1ccccc1` (stereo unspecified), for which the inhibition is -20.1%. For `O=C(N/N=C/c1ccc(Cl)cc1Cl)/C(=C/c1cccs1)NC(=O)c1ccccc1` the value was 11.5%; for `O=c1cc(-c2ccccc2)sc2ccc(Cl)cc12`, -5.7%; for `CCOC(=O)CNC(=O)c1ccc(-c2cccc([N+](=O)[O-])c2)o1`, 9.9%. For `NC(=O)C1CCN(CC(O)COc2ccc(Cl)c(Cl)c2)CC1` (stereo unspecified) the value was -8.2%; for `O=C(CSc1nnc(-c2ccncc2)o1)N1CCc2ccccc21`, -5.6%. For `CCOC(=O)CN1C(=O)/C(=C\c2ccc(C)o2)N=C1c1ccccc1`, the inhibition is 3.1%. To `O=C(NCc1ccc2c(c1)OCO2)c1sccc1Br` belongs -14.9%; to `COC(=O)C1=C(NNc2ncc(Cl)cc2C(F)(F)F)CSC1`, -2.3%; to `CCOC(=O)NC(=O)/C(=C/NC(C)C)C(=O)OCC`, 5.6%. In the case of `COc1ccc2c(OC(C)=O)coc2c1`, the inhibition was -6.7%. To `C=CCn1c(SCC(=O)Nc2nnc(-c3cccs3)s2)nnc1-c1ccco1` belongs 8.8%; to `CC1(C)CC(=O)C(N=Nc2c(F)cccc2F)=C(O)C1`, -7.3%. For `O=C1CCCCC(=O)c2ccccc2N1` the value was 7.1%; for `Cc1nc(C(F)(F)F)ccc1C(=O)NCCNc1ncccc1C(F)(F)F`, -36.9%.

Regarding `N#Cc1c(C2CCCCC2)[nH]c(=S)[nH]c1=O`, the inhibition is -2.7%. For `CCCCCCCN=C(C)c1ccccc1O` the value was -21.6%. In the case of `Cn1nc(C(C)(C)C)c(NC(=O)c2sccc2Cl)c1C(C)(C)C`, the inhibition was -1.9%.

With `CC(OC(=O)c1cccc(Cl)c1)c1ccc[n+](C)c1` (stereo unspecified), the inhibition was 1.5%. In the case of `CCOC(=O)COc1cccc2c(C)cc(=O)oc12`, the inhibition was -1.5%. As to `COc1cc(OC)nc(/N=C/c2nc(-c3ccccc3)oc2O)n1`, the inhibition was 5.7%.

For `O=c1cc(-c2ccccc2)cc(-c2ccccc2)o1`, the inhibition is -11.3%. For `N/C(=N\OC(=O)c1cccc(Cl)c1)c1ccc2nonc2c1` the value was 3%. To `O=[N+]([O-])c1ccc(CSc2nnc(-c3ccncc3)o2)cc1` belongs -7.8%; to `N#CCCSc1sc(=S)sc1SCCC#N`, -2.5%. `Cc1nc(-n2cccc2)sc1C(=O)N/N=C/c1ccccc1Cl`: the inhibition was 33.9%. Turning to `Cc1ccccc1C(=O)NNC(=O)c1ccccc1C1=NCCCN1`, the inhibition was -4.3%. For `Cn1cc(C(=O)Nc2ccc(F)c(Cl)c2)c(N)n1` the value was 20.6%; for `Oc1ccc(-n2cncn2)cc1`, -0.4%.

Take `CCOC(=O)Cn1sc2nc(C)cc(C)c2c1=O`: the inhibition was -8.2%. `N/C(=N\OC(=O)CCn1cccc(C(F)(F)F)c1=O)c1ccc(OC(F)(F)F)cc1`: the inhibition was 3.1%. For `CCCN(CCC)S(=O)(=O)c1ccc(C(=O)NNC(=O)c2cc(OC)c(OC)c(OC)c2)cc1` the value was -2.1%; for `N/C(=N/OC(=O)NC(=O)c1c(Cl)cccc1Cl)c1ccc(F)cc1F`, -5.4%. For `Cn1cccc1CNC(=O)c1cc(F)cc2c1OCOC2` the value was 11.7%. To `Cc1noc(C)c1C(=O)N1CCOCC1` belongs 0.6%. As for `CCOC(=O)/C(C#N)=C/NNc1c(C)csc1C(=O)OC`, the inhibition was 8.8%. In the case of `N#Cc1c(-c2ccccc2)c(-c2ccccc2)n[nH]c1=O`, the inhibition was 20%. To `FC(F)(F)c1ccc(/C=N/Nc2nccc(C(F)(F)F)n2)cc1` belongs 6.7%; to `COC(=O)c1cc(C(N)=O)c(SC)s1`, 8.2%; to `O=C(CCc1ccc(O)cc1)N/N=C/c1cc(Cl)cc(Cl)c1O`, 6.4%. For `CCOC(=O)Cc1nc(N)ncc1C(=O)OCC` the value was 17.3%; for `CC(C)CCOS(=O)(=O)c1ccc2c(c1)Cc1cc(S(=O)(=O)OCCC(C)C)ccc1-2`, -2.5%; for `CCOCCOCCN(CC)c1ccc(N=Nc2c(C#N)cc([N+](=O)[O-])cc2C#N)c(NC(C)=O)c1`, -11.4%.

Consider `CN(C)c1cc(-c2cc(Cl)sc2Cl)oc(=O)c1Cl`, for which the inhibition is -5%. For `CSc1nc(-n2nc(C)cc2C)nc(-c2ccco2)c1C#N` the value was -17.5%; for `O=c1o[nH]c(-c2ccccc2)c1N=Nc1c(F)cccc1Cl`, 4.9%. As for `Clc1ccc(CO/N=C/c2nc3ccccc3s2)cc1`, the inhibition is 16.1%. To `Cc1ccc(/C=c2\sc3nc4ccccc4n3c2=O)o1` belongs 53.6% (active); to `COC(=O)/C=C/c1cn(C2OCC(CO)C2O)c(=O)[nH]c1=O` (stereo unspecified), -22%; to `O=c1c2c(nc3nc[nH]n13)CCC2`, -20.2%.

Source of the values: PubChem BioAssay AID652031 (The Scripps Research Institute Molecular Screening Center, 2013).
